This note sets out measurements from PubChem BioAssay (NCATS).

Results filed as inconclusive are left out. Activity calls are given as the source filed them. The call rests on the fitted dose curve; in most records, active means well fitted curve in the direction sought with a large enough effect; inconclusive means small, poorly fitted or top-dose-only effect, or another doubt; inactive means no such curve, though single readings can be large; an effect the other way counts as inactive or inconclusive.

The nature of test [1]: qHTS of pediatric cancer cell lines to identify multiple opportunities for drug repurposing: Primary screen for U-2 OS cells (AID 1347096). Further: nearly all actives have a fitted effect of over 50% in size. The procedure, abridged:
(§1)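 Cells (500-1,000/well) in growth media were settled 5 h at 37 degrees C, then given compounds for 48 h. Viability was read as CellTiter-Glo luminescence. Primary runs used MIPE at 11 points (0.78 nM-46 µM) and NPC at 8 points (0.59 nM-46 µM); follow-ups used 11 points.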

A short description of test [2]: qHTS of pediatric cancer cell lines to identify multiple opportunities for drug repurposing: Primary screen for Saos-2 cells (AID 1347097). Further: nearly all actives have a fitted effect of over 40% in size. The gist of the method: (§2)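 500-1,000 cells/well; 5 h pre-incubation 37 °C/5% CO2; compound pinned; 48 h; CellTiter-Glo, 15 min RT; luminescence. MIPE 11-pt from 0.78 nM, NPC 8-pt from 0.59 nM final. Bortezomib 2.3 µM final as positive control.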

The nature of test [3]: qHTS of pediatric cancer cell lines to identify multiple opportunities for drug repurposing: Primary screen for SK-N-SH cells (AID 1347098). Further: nearly all actives have a fitted effect of over 65% in size. The procedure, abridged:
(§3)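 Cells (500-1,000/well) rested 5 h, then received compounds for 48 h; metabolically active cells were measured by CellTiter-Glo luminescence. Final concentrations spanned up to 46 µM (MIPE, 11-point) or 0.59 nM-46 µM (NPC, 8-point) in primary screens, 11-point in follow-ups.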

Test [4] can be described thus: qHTS of pediatric cancer cell lines to identify multiple opportunities for drug repurposing: Primary screen for NB1643 cells (AID 1347099). Further: nearly all actives have a fitted effect of over 50% in size. The gist of the method: as §2
A short description of test [5]: qHTS of pediatric cancer cell lines to identify multiple opportunities for drug repurposing: Primary screen for LAN-5 cells (AID 1347100). The gist of the method: as §1
Test [6] in a line: qHTS of pediatric cancer cell lines to identify multiple opportunities for drug repurposing: Primary screen for Rh18 cells (AID 1347102). Further: nearly all actives have a fitted effect of over 65% in size. The procedure, abridged:
as §1

A short description of test [7]: qHTS of pediatric cancer cell lines to identify multiple opportunities for drug repurposing: Primary screen for RD cells (AID 1347104). Further: nearly all actives have a fitted effect of over 55% in size. The procedure, abridged: as §2
Test [8] is described as follows: qHTS of pediatric cancer cell lines to identify multiple opportunities for drug repurposing: Primary screen for MG 63 (6-TG R) cells (AID 1347105). Further: nearly all actives have a fitted effect of over 50% in size. The procedure, abridged:
as §2

Test [9] can be described thus: qHTS of pediatric cancer cell lines to identify multiple opportunities for drug repurposing: Primary screen for BT-12 cells (AID 1347101). Further: nearly all actives have a fitted effect of over 25% in size. The procedure, abridged: as §3
Test [10] in a line: qHTS of pediatric cancer cell lines to identify multiple opportunities for drug repurposing: Primary screen for OHS-50 cells (AID 1347103). Further: nearly all actives have a fitted effect of over 40% in size. The gist of the method: as §3
Potency means the concentration at half of the fitted maximal effect.

On to `CC(NCc1ccc2c(c1)nc(NC(=O)c1ccc(-c3cn[nH]c3)s1)n2CC(C)(C)O)C(C)(C)C` (stereo unspecified), for which the Potency in test [1] was 1180 nM (active); in [2], 743 nM (active); in test [3], 961 nM (active); in test [4], 372 nM (active); in [5], 132 nM (active); in [6] it was 1660 nM (active). Further, the results for the Potency in [7] and in test [8] were 1050 nM (active) and 2350 nM (active), respectively.
With `COc1ccc(-n2nc(C(N)=O)c3c2C(=O)N(c2ccc(N4CCCCC4=O)cc2)CC3)cc1`, the Potency entry in test [1], in test [2], in test [3], in test [4], in test [5] and in test [6] was “inactive” each time. Besides, the Potency entry in test [7] and in test [8] was “inactive” each time.
Turning to `C=CC(=O)Nc1cc2c(Nc3ccc(F)c(Cl)c3)ncnc2cc1OCCCN1CCOCC1`, the Potency in test [1] was 7430 nM (active); in [2], 5900 nM (active); in test [3] it was 2730 nM (active); in [4], 23500 nM (active); in test [9] it was 21700 nM (active); in [6] it was 8330 nM (active). Moreover, the Potency was 7690 nM (active) in test [10] and 18700 nM (active) in test [7].
On to `COc1c(N2C[C@@H]3CCCN[C@H]3C2)c(F)cc2c(=O)c(C(=O)O)cn(C3CC3)c12`, for which the Potency result in [1], in test [2], in test [3], in [4], in test [6] and in test [7] was “inactive” throughout. Also, in [8], the Potency result was “inactive”.
Take `Cc1cc(Nc2cc(NC(=O)c3c(Cl)cccc3Cl)ccn2)nc(N)n1`: the Potency in test [1] was 18700 nM (active); in test [2] it was 1050 nM (active); in test [3], 6070 nM (active); in [4], 11800 nM (active); in test [9] it was 544 nM (active); in [7], 935 nM (active). Also, in [8], the Potency is 11800 nM (active).
Turning to `Nc1ccccc1NC(=O)c1ccc(CNC(=O)OCc2cccnc2)cc1`, the Potency in test [1] was 1870 nM (active); in test [2], 2350 nM (active); in test [3] it was 17100 nM (active); in test [4], 1870 nM (active); in test [5], 833 nM (active); in [6], 2960 nM (active). The results for the Potency in test [10], in test [7] and in [8] were 863 nM (active), 5260 nM (active) and 4690 nM (active), respectively.
As for `CC(C)(C)c1cc(NC(=O)Nc2ccc(-c3cn4c(n3)sc3cc(OCCN5CCOCC5)ccc34)cc2)no1`, the Potency entry in test [1], in test [3], in test [4], in test [5], in test [9] and in test [6] was “inactive” throughout. Further, the Potency in test [2] was 18700 nM (active); in test [8] it was 23500 nM (active).
Consider `CC=C1NC(=O)[C@H]2CSSCCC=C[C@H](CC(=O)N[C@H](C(C)C)C(=O)N2)OC(=O)[C@H](C(C)C)NC1=O`, for which the Potency was 29.6 nM (active) in [1]; 11.8 nM (active) in test [2]; 121 nM (active) in test [3]; 9.3 nM (active) in test [4]; 12.2 nM (active) in test [9]; 5.3 nM (active) in test [6]. Also, the values for the Potency in test [10], in test [7] and in test [8] were 19.3 nM (active), 14.8 nM (active) and 11.8 nM (active), respectively.
As to `C=C1C(=CC=C2CCC[C@]3(C)[C@@H]([C@H](C)C=C[C@H](C)C(C)C)CC[C@@H]23)C[C@@H](O)C[C@@H]1O`, the Potency in [1] was 3720 nM (active); in test [2] it was 2960 nM (active); in [3], 1920 nM (active); in test [4], 935 nM (active); in test [6], 743 nM (active); in test [10], 685 nM (active). Also, the figures for the Potency in test [7] and in test [8] were 1660 nM (active) and 5900 nM (active), respectively.
As for `CN(c1ncccc1CNc1nc(Nc2ccc3c(c2)CC(=O)N3)ncc1C(F)(F)F)S(C)(=O)=O`, the Potency result in test [1] and in [6] was “inactive” in each case. In addition, the Potency is 6620 nM (active) in test [2]; 24100 nM (active) in test [3]; 2350 nM (active) in [4]; 10900 nM (active) in test [9]; 5440 nM (active) in [10]; 10500 nM (active) in [7]. For the same compound, the Potency in test [8] was 9350 nM (active).
In the case of `COc1ccc(-c2cc3c(C)nc(N)nc3n(C3CCC(OCCO)CC3)c2=O)cn1` (stereo unspecified), the Potency in test [1] was 469 nM (active); in test [2], 187 nM (active); in [3], 2410 nM (active); in test [4] it was 166 nM (active); in test [5] it was 469 nM (active); in test [6], 93.5 nM (active). Also, the Potency in test [10] is 7.7 nM (active); in [7], 187 nM (active); in test [8], 18.7 nM (active).
`COc1cc(C(=O)N2CCC(N3CCN(C)CC3)CC2)ccc1Nc1ncc2c(n1)N(C)c1ccccc1C(=O)N2C`: in [1], the Potency result is “inactive”. Besides, the Potency is 10500 nM (active) in [2]; 21500 nM (active) in test [3]; 9350 nM (active) in test [4]; 5260 nM (active) in test [5]; 11800 nM (active) in test [6]; 7690 nM (active) in [10]. Further, in [7], the Potency was 14800 nM (active).
For `CN(C)CC(C)(C)CNc1nn2c(-c3ccccc3)nnc2cc1C1CCC1`, in test [1], the Potency entry is “inactive”. Besides, the Potency was 5900 nM (active) in test [2]; 1210 nM (active) in test [3]; 935 nM (active) in [4]; 418 nM (active) in [5]; 1370 nM (active) in test [10].
For the compound `Nc1ccc(C(=O)c2cc3c(ccc4ccccc43)[nH]2)cc1`, the Potency entry in [1] and in [6] was “inactive” throughout. Besides, the Potency is 2350 nM (active) in test [2]; 7640 nM (active) in [3]; 16600 nM (active) in [4]; 9680 nM (active) in test [9]; 10900 nM (active) in [10]; 5900 nM (active) in test [7].
Take `CCn1cc(-c2ccnc3[nH]c(-c4cccc(CN(C)C)c4)cc23)c(-c2ccc(NC(=O)N(C)C)cc2)n1`: the Potency in test [1] was 18700 nM (active); in test [2] it was 3720 nM (active); in test [3] it was 3040 nM (active); in [4], 3320 nM (active); in test [5] it was 26.4 nM (active); in test [6], 16600 nM (active). For the same compound, the Potency is 3850 nM (active) in test [10], 10500 nM (active) in test [7] and 4690 nM (active) in test [8].
